# Reference: PubChem BioAssay (Tox21)
# Inconclusive results are not listed. Activity calls are given as the source filed them. The call rests on the fitted dose curve; in most records, active means well fitted activation curve with a large enough effect in the repeat runs; inconclusive means weak or mixed curves; inactive means flat fitted curve, though single readings scatter.
# Assay: A CellTox Green Cytotoxicity Assay to monitor cytotoxicity in HEK293 cells - 32 hour (AID 1224881); further: nearly all actives have a fitted effect of over 40% in size
# Conditions: CellTox Green fluorescence; series mostly up to 35.3 µM; cytotoxicity increase: at the top concentration
# Source text: National Center for Advancing Translational Sciences [NCATS]
# NIH Chemical Genomics Center [NCGC]
# U.S. Environmental Protection Agency [EPA]
# National Institutes of Environmental Health Sciences [NIEHS]
# National Toxicology Program [NTP]
# Cell-based models are critical for drug discovery. Determining the natural cytotoxic effects resulting from test compounds is an essential research activity. A CellTox Green Cytotoxicity Assay to monitor cytotoxicity in real time of continues cell culture during 40 hours of the compound treatment was used to screen Tox21 10K library compounds in Hek293 cells. CellTox Green Cytotoxicity Assay is a nonlytic, homogeneous, biofluorescent method to measure cytotoxicity in cell culture after experimental manipulation. The assay system uses a proprietary asymmetric cyanine dye that is excluded from viable cells but preferentially stains the dead cell's DNA. […] Viable cells produce no appreciable increases in fluorescence. Therefore, the fluorescence signal produced by the binding interaction with dead cell DNA is proportional to cytotoxicity.
# The mixture of Hek293 cell suspension and reagents were dispensed at 600cells/6 ul/well in 1536-well tissue culture treated black solid bottom plates using a Multidrop dispenser. After the assay plates were incubated at a 37 C/5% CO2 incubator for 5 hours, 23 nL of compounds dissolved in DMSO, positive and negative controls was transferred to the assay plate by a pintool work station. The plates were incubated at 37 C for 40 hours. The fluorescence intensity were measured at 0h, 8h, 16h, 24h, 32h and 40h time points using ViewLux plate reader during compound treatment.
# On the % scale 0 is the no-effect control and ±100 the full control effect.
row,Compound,cytotoxicity increase
1,C=C(C)CS(=O)(=O)O,7.24% [at 76.8 µM] (inactive)
2,NC(CSCC(=O)O)C(=O)O (stereo not given),-6.89% (inactive)
3,CC(C)(C)c1nnc(NS(=O)(=O)c2ccccc2)s1,-7.36% (inactive)
4,CC(C)=CCCC(C)CC(=O)O (stereo not given),-1.37% [at 76.8 µM] (inactive)
5,CC(C)(O)C(=O)c1ccccc1,8.85% [at 76.8 µM] (inactive)
6,NCCCNCCSP(=O)(O)O,-9.01% [at 6.97 µM] (inactive)
7,NC(=O)Nc1ccccc1,-9.2% [at 76.8 µM] (inactive)
8,FC1(F)C(F)(F)C(F)(F)C2(F)C(F)(F)C(F)(F)C(F)(F)C(F)(F)C2(F)C1(F)F (stereo not given),-19.7% (inactive)
9,CCCCCSCCCCC,-13.8% [at 76.8 µM] (inactive)
10,CCCN(CCC)CCc1cccc2c1CC(=O)N2,-3.52% (inactive)
11,N[C@@H](C(=O)N[C@@H]1C(=O)N2C(C(=O)O)=C(Cl)CS[C@H]12)c1ccccc1,-0.855% [at 6.97 µM] (inactive)
12,COCCCOCCCOC,-7.43% [at 76.8 µM] (inactive)
13,CCOC(=O)c1ccc(C)cc1,-7.05% [at 76.8 µM] (inactive)
14,CN1CCN(c2cc3c(cc2F)c(=O)c(C(=O)O)cn3-c2ccc(F)cc2)CC1,-15.8% (inactive)
15,O=S(O)CO,6.2% [at 76.8 µM] (inactive)
16,OC(CCN1CCCCC1)(c1ccccc1)C1CC2C=CC1C2 (stereo not given),22.1% (inactive)
17,C[C@@H]1CCN(C(=O)[C@H](CCCN=C(N)N)NS(=O)(=O)c2cccc3c2NC[C@H](C)C3)[C@@H](C(=O)O)C1,-10.5% (inactive)
18,Cn1c(N)c(N=O)c(=O)n(C)c1=O,-20.1% [at 76.8 µM] (inactive)
19,CCO/C([O-])=N/c1c[n+](N2CCOCC2)no1,-8.4% (inactive)
20,FC(F)OC(Cl)C(F)(F)F (stereo not given),-1.5% [at 76.8 µM] (inactive)

row,Compound,cytotoxicity increase
1,CCOC(=O)[C@H](CCc1ccccc1)N[C@@H](C)C(=O)N1[C@H](C(=O)O)C[C@@H]2CCC[C@@H]21,0.0518% (inactive)
2,CCOC(=O)c1c(C)n(C)c2ccc(O)cc12,2.92% (inactive)
3,CN1CCC(=C2c3ccccc3CC(=O)c3sccc32)CC1,-6.81% (inactive)
4,CO[C@]12C[C@@H](COC(=O)c3cncc(Br)c3)CN(C)[C@@H]1Cc1cn(C)c3cccc2c13,25% (inactive)
5,CS(=O)(=O)O,-11.2% [at 76.8 µM] (inactive)
6,C/C=C(\C)C#N,4.11% [at 76.8 µM] (inactive)
7,NCCc1cnc[nH]1,-0.144% (inactive)
8,O=C1NC(=O)[C@@]2(CCOc3ccc(F)cc32)N1,-8.25% (inactive)
9,N[C@H](C(=O)O)c1ccc(O)cc1,2.7% [at 15.8 µM] (inactive)
10,NS(=O)(=O)c1cc2c(cc1Cl)NC(C1CC3C=CC1C3)NS2(=O)=O (stereo not given),3% (inactive)
11,NS(=O)(=O)c1ccc(C(=O)O)cc1,-9.55% (inactive)
12,CC(=O)OCC(=O)[C@@]1(O)CCC2C3CCC4=CC(=O)CC[C@]4(C)C3[C@@H](O)C[C@@]21C (stereo not given in full),-27.5% (inactive)
13,COC(=O)C1=C(C)NC(C)=C(C(=O)OC)C1c1ccccc1[N+](=O)[O-],-6.23% (inactive)
14,N#Cc1ccc(C2CCCc3cncn32)cc1 (stereo not given),-8.03% (inactive)
15,COC(=O)CC(C)=O,17% [at 76.8 µM] (inactive)
16,C=CCS(=O)(=O)O,-6.09% [at 76.8 µM] (inactive)
17,COC(=O)c1ccc(C)cc1C1=NC(C)(C(C)C)C(=O)N1 (stereo not given),14% [at 76.8 µM] (inactive)
18,NS(=O)(=O)c1cc(C(=O)NN2C[C@H]3[C@H]4CCC(C4)[C@H]3C2)ccc1Cl,1.48% (inactive)
19,CC(C(=O)O)c1ccc(CC2CCCC2=O)cc1 (stereo not given),-4.99% (inactive)
20,Nc1ccc(S(=O)(=O)Nc2ccnn2-c2ccccc2)cc1,2.51% [at 15.8 µM] (inactive)
